From PubChem BioAssay
Sampled rows, rich in hits. Any-hit rate of the full collection: about 4.2%.
Mito fusion act – qHTS Assay for Small Molecule Inhibitors of Mitochondrial Division or Activators of Mitochondrial Fusion; hit rate 0.23% among 320,000; S. cerevisiae fusion-defective mutant growth rescue, CellTiterGlo 48 h; Potency, µM (top dose mostly 46.1 µM), actives largely listed as activators; AID 485298, 2010; also: nearly all actives have a fitted effect of over 45% in size
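Read-out: ATP-based luminescence (CellTiterGlo, 10 min ambient) reporting growth of fusion-defective ts yeast after 48 hours at 37C on glycerol/ethanol YPEG medium in the presence of compound.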
MCF10A rereplic – A quantitative high throughput screen for small molecules that induce DNA re-replication in MCF 10a normal breast cells; MCF 10A DNA re-replication, Hoechst nuclear intensity, 48 h; Potency, µM (highest dose often 46.1 µM), hits mostly activators; hit rate 2.9% among 350,000; also: nearly all actives have a fitted effect of over 50% in size
a7 integrin act – qHTS for Activators of Integrin-Mediated Alleviation for Muscular Dystrophy. hit rate 0.064% among 350,000. alpha7betagal myoblasts, beta-gal FDG fluorescence, 48 h. Potency, µM (titrated, usually from 38.3 µM), usual class: activators; also: nearly all actives have a fitted effect of over 60% in size
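Alpha7betagal+/- myoblasts (passage 13) were plated 16-24 hr, then exposed to compounds (1:260 dilution of DMSO stock) for 48 hours at 37C. After MPER lysis, β-galactosidase reporter activity was read as FDG fluorescence (ex 480/em 540) after 30 minutes.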
SW480 rereplic – A quantitative high throughput screen for small molecules that induce DNA re-replication in SW480 colon adenocarcinoma cells; SW480 DNA re-replication, Hoechst DNA content imaging, 48 h; Potency, µM (top dose mostly 46.1 µM), usual class: activators; hit rate 1.8% among 340,000; AID 624297, 2012; also: nearly all actives have a fitted effect of over 55% in size
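250 cells/well; 23 nL cpd via pin tool; 48 hr, 37 C, 5% CO2; Hoechst 40 min; imager read of total nuclear intensity, ex 405/em 500-530 nm.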
A-T KAP1 phos – qHTS Assay for Identifying a Potential Treatment of Ataxia-Telangiectasia; F2112 A-T fibroblasts, KAP-1 phosphorylation AlphaLISA; neocarzinostatin DNA damage 30 min before lysis; Potency, µM (titrated, usually from 57.5 µM), actives largely listed as activators; hit rate 0.19% among 320,000; AID 485349, 2010; also: nearly all actives have a fitted effect of over 45% in size
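hTERT-immortalized A-T patient fibroblasts (F2112), 500 cells/well in OPTI-MEM, 1% FBS, got compounds for 60 min, then NCS for 30 min at 37C. Lysates were then assayed for phospho-KAP-1 by AlphaLISA (anti-pKAP1 donor, anti-KAP1 acceptor beads), 6 hr at 25C.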
Hits are given with their value; - = inactive; ? = inconclusive; . = not tested or not shown; [ ] = dose if it differs, or a comment. Calls follow the shape of the dose curve; as a rule, active = well fitted activation curve with a large enough effect; inconclusive = small, poorly fitted or top-dose-only effect; inactive = no such curve, though single readings can be large or run the other way.

SMILES	Mito fusion act	MCF10A rereplic	a7 integrin act	SW480 rereplic	A-T KAP1 phos
Cc1ccc(C(=O)c2cc([N+](=O)[O-])ccc2N2CCCCC2)cc1C	-	?	-	1.84µM	-
N#CC1CN(Cc2ccccc2)CN(Cc2ccccc2)C1	-	15µM	-	?	-
CCN(CC)CCNC(=O)c1cc(-c2ccc(Br)s2)nc2ccccc12	-	?	-	?	-
COc1ccc(CCNC(=O)c2cc3c(=O)n4cccc(C)c4nc3n(CC3CCCO3)c2=N)cc1 (stereo not drawn)	-	9.2µM	-	8.2µM	-
NC(=O)c1nsc(C(=O)N(c2ccccc2)C(C(=O)NCc2ccc(F)cc2)c2ccc(O)cc2)c1N (stereo not drawn)	-	13µM	2.2µM	?	-
Cc1ccc(Nc2c(-c3ccc(N4CCOCC4)cc3)nc3ncccn23)cc1	-	-	-	-	-
O=C(Nc1ccc(Cl)cc1)c1nc[nH]c1C(=O)NCCCNC(=O)c1[nH]cnc1C(=O)Nc1ccc(Cl)cc1	.	.	.	.	-
Cc1ccc(Cl)cc1N1CCN(C(=O)c2ccc(CS(=O)Cc3ccc(Cl)cc3)o2)CC1 (stereo not drawn)	-	?	-	-	-
Cc1ccc2c(Cl)c(C(=O)N/N=C/c3cccn3C)sc2c1	-	21µM	-	-	-
O=c1[nH]c(=O)c2[nH]c(=S)[nH]c2[nH]1	.	-	-	-	.
CCOC(=O)c1cc2ccc3ccccc3c2oc1=O	-	-	-	?	-
COCCN(C(=O)c1ccc(-c2ccc(Cl)cc2)o1)c1c(N)n(Cc2ccccc2)c(=O)[nH]c1=O	-	-	-	-	-
C[C@H](CO)N1C[C@H](C)[C@@H](CN(C)Cc2cncnc2)Oc2cc(Br)ccc2S1(=O)=O	.	.	-	.	.
C[C@@H]1CN([C@H](C)CO)C(=O)CCCn2nncc2CO[C@@H]1CN(C)C(=O)NC1CCCCC1	.	.	-	.	.
CCc1ccc(NC(=S)N2CCCCCCC2)cc1	-	-	-	-	-
Cn1c(CCN2CCCCC2)nc2cc(NS(=O)(=O)c3ccccc3)ccc21	-	-	-	?	-
COc1cc2c(cc1OC)C(C)N(C(=O)CCNC(=O)c1ccccc1)CC2 (stereo not drawn)	-	-	-	-	-
O=C(Nc1ccc(N2CCN(C(=O)c3cccs3)CC2)cc1)c1ccccc1F	-	?	?	?	-
Cc1ccc(NC(=O)CCn2c(=O)c3cccn3c3ccccc32)c(C)c1	-	-	-	-	-
O=C(CCN1CCCC1)Nc1ccccc1	-	-	-	-	-
CCC/C=C/c1ccc(CN2C(C)C(=O)N(Cc3cn(CCC4OCCO4)nn3)CCS2(=O)=O)cc1 (stereo not drawn)	.	.	-	.	.
CCOC(=O)c1sc(NC(=O)c2cccc(S(=O)(=O)N3c4ccccc4CC3C)c2)cc1C (stereo not drawn)	-	8.2µM	-	?	-
O=C1CC(c2cccc(Br)c2)c2cc3c(cc2N1)CCC3 (stereo not drawn)	-	?	-	-	-
COc1ccc(C2NC(=S)NC(C)=C2C(=O)c2ccccc2)cc1OC (stereo not drawn)	-	?	-	23µM	-
COc1ccc(C(=O)OCC(=O)NCC2CCCCC2)cc1F	-	8.2µM	-	-	-
SMILES	Mito fusion act	MCF10A rereplic	a7 integrin act	SW480 rereplic	A-T KAP1 phos
NC(=O)c1ccc(NC(=O)COC(=O)c2ccc(Br)o2)cc1	-	-	-	-	-
CCC/C=C/c1ccc(CN2C(C(C)C)C(=O)N(Cc3cn(Cc4ccco4)nn3)CCS2(=O)=O)cc1 (stereo not drawn)	.	.	-	.	.
CN(NC(=O)Nc1ccccc1)c1cnn(C)c(=O)c1Cl	-	2.3µM	?	-	-
O=C(/C=C/c1cccc2ccccc12)c1ccncc1	-	12µM	-	?	-
CCc1ccc(S(=O)(=O)/N=C2\C=C(Nc3ccc(O)cc3)C(=O)c3ccccc32)cc1	-	3.7µM	-	5.8µM	-
CCn1c2ccccc2c2cc(NC(=O)c3cccc(OC)c3)ccc21	?	?	-	7.9µM	-
O=C(/C=C/c1ccccc1Cl)c1ccc[nH]1	14.1µM	?	-	4.61µM	-
O=C(CN(Cc1cccs1)C(=O)CSc1nnc(COc2ccccc2)o1)NC1CCCC1	-	10µM	-	?	-
O=C(Nc1ccc(Br)c(C(F)(F)F)c1)c1ccccc1	22.4µM	?	-	-	-
COc1cc(OC)nc(Oc2ccccc2C=O)n1	.	16µM	-	-	.
COC(=O)c1cnc(Oc2ccc(NC(=O)NC(=O)c3c(F)cccc3F)cc2)cc1C(F)(F)F	-	-	-	-	-
COc1cc(/C=C2/CCCC(C(=O)C(F)(F)F)=C2O)ccc1O	-	-	-	-	-
Cc1ccc(COc2ccccc2-c2cc(C(=O)N/N=C/c3cccnc3)[nH]n2)cc1	-	8.2µM	-	-	-
COc1ccc(-c2cn3cc(C(F)(F)F)cc(Cl)c3n2)cc1	-	-	-	18µM	-
OC(CNCc1ccccc1F)COc1cccc2ccccc12 (stereo not drawn)	-	?	-	21µM	-
COc1cc(CNC2CCCC2)cc(Cl)c1OCc1ccccc1Cl	-	16µM	-	?	-
CCN(CC)CCNc1nc2c(c(=O)n(C)c(=O)n2C)n1C/C=C(/C)Cl	-	16µM	-	-	-
CCCCn1c(C)cc2c(c1=O)[C@H]1O[C@](CCCC)(Cc3cc(OC)c(OC)cc31)O2	-[9.22 µM]	.	.	.	-[11.5 µM]
O=C1[C@H]2C(c3ccccc3)=NN(c3ccccc3)[C@H]2C(=O)N1c1ccccc1	?	0.65µM	-	-	-
COc1cc(-c2ccc3oc(-c4ccsc4)c(C#CC4(O)CCCCC4)c3c2)cc(OC)c1OC	.	18µM	-	?	.
CN(Cc1ccc(Cl)c(Cl)c1)C(=O)c1cccc(S(=O)(=O)N2CCN(Cc3ccccc3)CC2)c1	-	-	-	-	-
Cc1cccc(Cn2nc(C(C)(C)C)cc2C(=O)N2CCOCC2)c1	-	-	-	-	-
CC1=CC(C)(C)Nc2ccc(OC(=O)c3cccnc3)cc21	-	2.6µM	-	3.7µM	.
Nc1ccc2c(c1)C(=O)CCC2	.	.	-	.	.
Cc1cnc(C(=O)N(CC(C)C)c2c(N)n(CC(C)C)c(=O)[nH]c2=O)cn1	-	-	-	-	-
CCOC(=O)c1[nH]c2ccc(F)cc2c1NC(=O)C(C)N1CCc2cc(OC)c(OC)cc2C1 (stereo not drawn)	-	7.31µM	-	16.4µM	-
O=C(NC1CCCCC1)c1cccc2c1C(=O)c1ccc(-c3ccc(OC(F)(F)F)cc3)cc1S2(=O)=O	.	0.92µM	-	-	-
